Shown are actives, neighbours in structure and some others; about 21% of the full set was active somewhere.
Pf growth 96h: P. falciparum growth inhibition at 96 hours | P. falciparum luciferase reporter growth, 96 h | Potency, µM (doses to about 28.7 µM), for the others: at the highest dose activity change, negative = inhibition, most hits filed as inhibitors | 320,000 tested, 6.9% active; note: potency is the fitted concentration of half-maximal effect; % is set by controls: 0 for no effect and ±100 for the full control effect
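Cell-based qHTS: luciferase-tagged P. falciparum in erythrocytes (2% hematocrit, 0.05% parasitemia final) incubated with compounds for 96 hours, 37 C, 5% CO2; luciferase detection reagent then added and luminescence measured.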
Pf growth 48h: P. falciparum growth inhibition at 48 hours (one generation). P. falciparum luciferase growth in erythrocytes, 48 h. Potency, µM (series often up to 28.7 µM), without a hit: at the highest dose activity change, negative = inhibition, most hits filed as inhibitors. 310,000 tested, 5.9% active. AID 504832; note: potency is the fitted concentration of half-maximal effect; % is set by controls: 0 for no effect and ±100 for the full control effect
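Luciferase-expressing parasites in RBCs, 2% Hct / 0.1% parasitemia final; RPMI 1640 + 0.5% Albumax; 37 C, 5% CO2, one generation; luminescence read-out, lower signal = inhibition.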
HCV inhibitor: inhibitors of hepatitis C virus infection; Huh7.5.1 HCVcc-Cre infection, luciferase reporter, 44 h; Potency, µM (top dose mostly 41.8 µM), without a hit: at the highest dose activity change, negative = inhibition, most hits filed as inhibitors; 340,000 tested, 3.4% active; AID 651820; note: potency is the fitted concentration of half-maximal effect; % is set by controls: 0 for no effect and ±100 for the full control effect
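Reporter virus HCVcc-Cre (~0.5 moi) infects cells exposed to compound; seeding density 1,000 cells/well with 4 h settling beforehand. Luminescence, 15 sec read, taken 44 h post-infection following a 15 min RT substrate incubation.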
Cycloheximide cs: affects cycloheximide protein synthesis inhibition readout, counter-screen; AID 2314; max response, %; 300,000 tested, 12% active; cell reporter, cycloheximide protein synthesis inhibition counterscreen; in the data active = max response mostly above about 13%, no sharp cut-off; inactive = mostly below about 14%; note: read at 38.3 µM for the half of the compounds with a filed dose; 0% is about no effect
AMA1 RON2 block: disrupts binding of P. falciparum AMA1 to RON2; 360,000 tested, 0.2% active; Potency, µM (highest dose often 58.2 µM), for the others: at the top dose activity change, negative = inhibition, most hits filed as inhibitors; AID 720542; AlphaScreen AMA1-biotinylated RON2 peptide binding;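 note: potency is the fitted concentration of half-maximal effect; 0% = vehicle wells and -100% = peptide control; nearly all actives have a fitted effect of over 45% in size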
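AMA1 (3D7) with his tag at 25 nM final met compounds first, then biotinylated RON2 peptide at 25 nM; detection used donor plus acceptor beads, 10 µg/mL apiece, read by AlphaScreen after 30 min at room temperature.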
Shiga inhibitor: Shiga toxin inhibition; Vero cells, Shiga toxin protein synthesis inhibition reporter; inhibition, % at 38.7 µM; 290,000 tested, 9.2% active; AID 2315; in the data active = inhibition mostly above about 28%, no sharp cut-off; inactive = mostly below about 43%; note: 0% is about no effect
An asterisk follows results filed as active; ? = inconclusive; / = not tested or not shown; + = active, no number; [ ] = another dose, or the depositor's remark. Unless noted, calls come from the whole dose curve; as a rule, active = well fitted curve in the direction sought with a large enough effect; inconclusive = small, poorly fitted or top-dose-only effect, or another doubt; inactive = no such curve, though single readings can be large; an effect the other way counts as inactive or inconclusive.

SMILES	Pf growth 96h	Pf growth 48h	HCV inhibitor	Cycloheximide cs	AMA1 RON2 block	Shiga inhibitor
COc1ccc(-c2nc(CCNC(=O)c3cccs3)cs2)cc1	?	-26%	35µM*	-2	-10%	35
CCOC(=O)N1CCN(C(=O)CSc2nc3c(c(=O)n2-c2ccccc2OC)SCC3)CC1	1.3µM*	?	18%	-3	-4%	28
Cc1cc([N+](=O)[O-])cnc1Sc1nccn1C	12%	-1%	8%	-4	6%	-10
O=C(CN1CCC(C(O)(c2ccccc2)c2ccccc2)CC1)Nc1ccccc1	?	10µM*	?	-5	-6%	2
O=C(Nc1cc2c(cc1Br)OCCO2)c1ccco1	322%	336%	-4%	40*	-2%	+
CC(C)CN(C(=O)COC(=O)CNC(=O)c1ccccc1)c1c(N)n(Cc2ccccc2)c(=O)[nH]c1=O	2%	23%	23%	/	-1%	/
CCc1ccc(C(=O)Nc2ccc(OC)c(S(=O)(=O)N3CCOCC3)c2)cc1	?	0%	8.9µM*	2	1%	-6
C[C@H]1COC(=O)[C@@H](CC(=O)OC(C)(C)C)C/C=C\C[C@H](CC(=O)NCCO)C(=O)N1	/	/	26%	/	-8%	/
CC(C)N1CC2(CC(c3ccc(Cl)cc3Cl)=NO2)CN1C(=O)c1ccc(C(C)(C)C)cc1 (stereo not given)	/	/	/	/	3%	/
CCCn1c(=O)c(C(=O)Nc2ccccc2C)c(O)c2ccccc21	4%	62%	?	14*	37%	/
COc1ccc2oc(-c3ccccc3)c(C(=O)O)c2c1	?	12%	16%	-6	4%	8
Nc1ncnc2c1ncn2[C@@H]1O[C@H](CNS(=O)(=O)c2ccc3c(c2)CCN(C(=O)C(F)(F)F)C3)[C@@H](O)[C@H]1O	/	/	-8%	/	-4%	/
N#Cc1c(-c2ccccc2)ccn(Cc2cccc(Cl)c2)c1=O	13µM*	?	-21%	8	-6%	9
NCCCC[C@@H](C(=O)NCCCCCCCCCCC(=O)N1CCNCC1)n1cc(CCO)nn1	?	?	-2%	/	8%	/
Cc1ccccc1-c1ccc(CN2CCN(C)C(CCO)C2)cc1 (stereo not given)	?	?	?	11*	1%	19*
Cc1ccc(SCc2nc3ncccn3c2Br)cc1	-5%	-18%	1%	28*	11%	37
O=C(NCC1COCCO1)c1ccc(OC2CCN(CCc3ccccc3)CC2)cc1 (stereo not given)	2%	1%	10%	2	5%	20
COc1ccc(C(C#N)=Cc2ccc(N(C)CCC#N)cc2)cc1	/	/	/	/	-7%	/
COc1ccc(-c2cc(=O)[nH]c(=S)[nH]2)cc1	?	1%	20%	-3	72%	-8
CCCCCCCn1c2c(c(=N)c3ccccc31)CCC2	21%	0.93µM*	1.8µM*	-1	0%	1
O=C(c1ccco1)N1CCN(C(=O)c2cnn3c2NC(c2cccs2)CC3C(F)(F)F)CC1 (stereo not given)	-57%	?	0%	-3	-1%	-19
O=C(NNC(=O)c1cc2cc(OC(F)(F)F)ccc2[nH]1)c1cccc(C(F)(F)F)c1	59%	17%	1%	-1	80%	-8
CCCc1nn2c(=O)cc(CSCC(=O)Nc3nnc(C(C)C)s3)nc2s1	12µM*	-14%	16%	0	18%	-9
CC1CCc2sc(NC(=O)C3CC(Cl)=CCC3C(=O)O)c(C#N)c2C1 (stereo not given)	-1%	4%	11%	-4	-8%	-3
Cn1ccnc1SCC(=O)Nc1ccccc1	55%	28%	6%	-3	20%	30
SMILES	Pf growth 96h	Pf growth 48h	HCV inhibitor	Cycloheximide cs	AMA1 RON2 block	Shiga inhibitor
COc1ccc(NC(=O)Cn2ncc(Cl)c(Cl)c2=O)cc1S(=O)(=O)N1CCOCC1	?	?	8.9µM*	19*	-6%	20
C[N+](C)(C)CCN1C(=O)c2ccccc2C1=O	/	/	/	/	1%	/
Cc1ccc(C(=O)CC(=O)COc2ccc(Cl)cc2C)cc1	43%	?	?	5	97%	-7
O=C(OCCN1CCCCC1)c1ccccc1Br	48%	-13%[0.00184 µM]	12%	35*	-7%	40
CCCCc1ccc(N/C(N)=N/c2nc(C)cc(C)n2)cc1	4.1µM*	?	-84%	-2	6%	-3
Cc1cc(C)n2nc(SC(C)C(=O)N3CC(C)OC(C)C3)nc2n1 (stereo not given)	/	/	5%	/	-2%	/
O=C(Nc1cccnc1)c1ccc(Cl)c(S(=O)(=O)N2CCc3ccccc32)c1	3.7µM*	2.6µM*	-29%	6	7%	5
CCC(NC(=O)c1ccccc1NC(=O)c1ccco1)C(=O)NC1CCCCC1 (stereo not given)	?	?	0%	22*	-2%	-17
N#Cc1ccccc1NC(=O)COC(=O)CSc1nc2ccccc2o1	1µM*	26%	1%	1	-2%	-5
CCOc1ccc(-n2c(C)c3c(C)nnc(C)c3c2C)cc1	/	/	/	/	-7%	/
COCC(C)n1c(SCC(=O)NC(=O)NCc2ccccc2)nc2ccccc2c1=O (stereo not given)	/	/	?	/	-24%	/
COCC(C)n1c(SCC(=O)Nc2sccc2C(N)=O)nc2ccccc2c1=O (stereo not given)	?	9.3µM*	?	/	-12%	/
O=C1NC(=Nc2ccccc2)c2c1cccc2[N+](=O)[O-]	-98%	?	1%	19*	0%	21
N#C/C(=C\c1ccc[nH]1)C(=O)Nc1ccccc1[N+](=O)[O-]	-12%	83%	0%	22*	-16%	67*
COc1cccc(C2c3[nH]c4ccccc4c3CCN2C(=O)c2ccccc2F)c1OC (stereo not given)	?	9.3µM*	-12%	-2	?	-7
CCOC(=O)c1cc(C#N)c(N2CCNCC2)nc1C(F)(F)F	99%	?	?	-1	-4%	-9

High-throughput results as filed in PubChem.
